96 molecules from PubChem BioAssay AID1259240 (Keith Lab, Institute of Cancer Science, University of …, 2017) can be followed below.

The nature of this experiment: modulation of TERT promoter-driven luciferase – cell-based, luciferase reporter, human, primary screen (AID 1259240). As to conditions: A2780 TERT promoter luciferase reporter, 16 h; at 20 µM, fold versus average of vehicle-only wells. A general note: A reporter such as luciferase makes a cellular process visible.

Unmarked numbers belong to inactive results. Calls of active or inactive are those of the source. Rule as the data show it: active = fold change mostly below about -2 (no sharp cut-off); inactive = mostly above about -1.8.

As to `C=CCNC(=O)CSc1nc(-c2cccs2)cc(C(F)(F)F)n1`, the fold change was -1.55. As for `CSc1cccc(NC(=O)C2CCN(S(=O)(=O)c3ccc4c(c3)oc(=O)n4C)CC2)c1`, the fold change is -1.36. Same read-out and setting: under `CCOC(=O)c1c(NC(=O)CSc2ncccn2)sc(C(C)=O)c1C` stands -1.02. Same read-out and setting: the result for `COc1ccccc1OCC(O)Cn1c(=N)n(CCN2CCOCC2)c2ccccc21` (stereo unspecified) reads -1.29; that for `c1ccc(-c2nnc3ccc(N4CCC5(CC4)OCCO5)nn23)cc1`, 1.02; that for `Brc1cccc(-c2nc3cnccn3c2NC2CCCCC2)c1`, -1.11. As to `Cc1c(/C=C2/SC(=S)N(CC(=O)O)C2=O)c2ccccc2n1C`, the fold change is 1.33. With `COc1nc(NC(C)(C)C)nc(Oc2ccc(=O)[nH]n2)n1`, the fold change was 2 (active). On the same count and under the same terms, under `CCOC(=O)c1nn(-c2ccc(F)cc2)c(=O)c2c(NC(=O)CCCl)scc12` stands -3.04 (active). In the case of `CC(C)n1cnc2cc(NCc3ccccn3)ccc21`, the fold change is -1.44.

For `O=C(c1cccc(Cl)c1)N1CCN(c2ccc3nnc(-c4ccccc4)n3n2)CC1`, the fold change is 1. As for `COc1cccc(-c2cc(N)n(S(=O)(=O)c3cccc4nsnc34)n2)c1`, the fold change is 1.15. The same measure, in the same setting: the result for `Nc1ccc(-c2nc3cc(N)c(Cl)cc3[nH]2)cc1` reads -4.84 (active); that for `O=c1c2ccccc2[nH]c(=S)n1CCCN1CCc2ccccc2C1`, -2.32 (active). On the same count and under the same terms, under `O=C(NCCCN1CCCCC1)C1CCC(CNS(=O)(=O)c2cccc3nsnc23)CC1` (stereo unspecified) stands -1.15; under `FC(F)(F)c1ccc2c(c1)C1C=CCC1C(c1ccncc1)N2` (stereo unspecified), -1.04. The same measure, in the same setting: under `O=C(CC(=O)Nc1ccc(F)cc1F)Nc1ccc2nc3n(c(=O)c2c1)CCCCC3` stands -1.32; under `COCCn1c(C)cc(C(=O)CSc2nnc3c(C)cc4ccccc4n23)c1C`, 1.96. As to `CC(=O)c1cccc(NC(=O)Nc2ccc3snnc3c2)c1`, the fold change was -1.05. Still for that read-out and setting: under `O=C(CCSc1nc(-c2ccc3c(c2)OCO3)cc(C(F)(F)F)n1)N1CCCCC1` stands -1.15. Still for that read-out and setting: the result for `CCOC(=O)C1CCN(c2c(N3CCC(C(=O)OCC)CC3)c(=O)c2=O)CC1` reads 1.06; that for `CCCc1cc(C(=O)Nc2c(C)n(C)n(-c3ccccc3)c2=O)no1`, -1.12; that for `O=C(O)C1CCN(c2nc3ccccc3n2Cc2ccccc2F)CC1`, 1.02. Same read-out and setting: the result for `CCC1(C)Cc2ccccc2-c2nc(NCCO)n(-c3ccccc3)c(=O)c21` (stereo unspecified) reads -1.48; that for `COc1ccc(/C=c2\sc3nc(-c4cc(OC)c(OC)c(OC)c4)nn3c2=O)c(OC)c1`, -1.26.

As for `COc1ccc(Nc2c(-c3ccc(C)o3)nc3ncccn23)cc1OC`, the fold change was -1.44. Still for that read-out and setting: the result for `CCOC(=O)C1CCN(c2c(Nc3ccc4c(c3)OCCO4)c(=O)c2=O)CC1` reads -1.02. Same read-out and setting: under `Cc1ccc2c(c1)/C(=c1/sc3n(c1=O)CN(c1ccc(Cl)cc1)CN=3)C(=O)N2` stands -1.65. Same read-out and setting: the result for `O=c1c2ccccc2nc(N2CCOCC2)n1Cc1ccccc1` reads -1.33.

As to `O=C(O)c1c2c(nc3ccc(S(=O)(=O)N4CCC(C(=O)N5CCCCCC5)CC4)cc13)CCCC2`, the fold change is 1.03. The same measure, in the same setting: under `COc1ccc(S(=O)(=O)c2cc3ccc(O)cc3oc2=O)cc1OC` stands -1.34; under `Cc1nnc2ccc(N3CCC(C)CC3)nn12`, 1.03; under `CS(=O)(=O)Nc1ccc(Cl)c2cccnc12`, -2.8 (active). Consider `COc1cc(-c2nc3cnccn3c2NC2CCCCC2)ccc1O`, for which the call was inactive.

As for `N=c1n(CCN2CCOCC2)c2ccccc2n1CC(O)c1ccco1` (stereo unspecified), the fold change was -2.53 (active). For `COc1ccccc1CNc1nc2ccccc2n2nnnc12`, the fold change is -3.71 (active). The same measure, in the same setting: the result for `Cc1ccc(-c2n[nH]c3c2C(c2cccc(O)c2)NC3=O)cc1` (stereo unspecified) reads -1.62.

`O=C(CSc1nc(-c2ccco2)cc(C(F)(F)F)n1)NCC1CCCO1` (stereo unspecified): the fold change was -1.44. Still for that read-out and setting: under `COc1cc2c(=O)c(S(=O)(=O)c3ccccc3)cn(Cc3ccccc3Cl)c2cc1OC` stands -1.09. `C=CCn1c(NCCN(CC)CC)nc2c1c(=O)[nH]c(=O)n2C`: the fold change was 1.22.

On to `Cc1ccc(N2C(=O)c3n[nH]c(C)c3C2c2cccs2)cc1` (stereo unspecified), for which the fold change is 1.21. The same measure, in the same setting: the result for `CCCCCn1c(=O)[nH]c2c(c1=O)CCC2` reads -1.18; that for `CC1=CC2=NC(=O)/C(=C\c3cc(C)n(-c4ccccc4F)c3C)C(=N)N2O1`, -1.81.

For the molecule `COc1ccc(Br)cc1/C=c1\sc2nc(-c3ccco3)nn2c1=O`, the fold change was 1.22. Same read-out and setting: the result for `CCC(CC)COC(=O)C1=C(C)NC(=O)CC1c1ccccc1C` (stereo unspecified) reads 1.08; that for `O=C(NCc1cccnc1)c1cccc(NC2=NC3CS(=O)(=O)CC3S2)c1` (stereo unspecified), -1.24. For the molecule `O=C(CCSCCc1ccccn1)Nc1nccs1`, the fold change is 1.07. The same measure, in the same setting: the result for `COc1ccc(NC(=O)CSc2nc(-c3ccco3)cc(C(F)(F)F)n2)c(OC)c1` reads -1.96; that for `CCc1nnc(NC(=O)CSc2ncnc3ccccc23)s1`, 1.11; that for `CCc1nc(C)cn1S(=O)(=O)c1cc(C)c(OC)cc1C`, -1.15.

`COc1ccc(Nc2nc(N)nc(CSc3nccn3C)n2)cc1`: the fold change is 1.57. Consider `CCS(=O)(=O)N1CCN(Cc2c[nH]c3ccccc23)CC1`, for which the fold change was -1.08. `CCOc1ccc(N2CC(O)=C(c3nc4ccccc4c(=O)[nH]3)C2=N)cc1`: the molecule was classed as inactive. Regarding `COc1ccc(C2=NN3C(C2)c2cc(Cl)ccc2OC3c2cccnc2)cc1` (stereo unspecified), the fold change was 1.37.

For the molecule `O=C(CN1C(=O)COc2ccc(S(=O)(=O)N3CCOCC3)cc21)N1CCC2(CC1)OCCO2`, the fold change was 1.48. On the same count and under the same terms, under `c1cc2nncn2nc1NCCCN1CCOCC1` stands -1.08. Still for that read-out and setting: under `Cc1ccc(-n2c(C)c3c(C)nn4cc(C)cc4c3c2C)cc1` stands -2.26 (active); under `COc1ccc2[nH]cc(S(=O)(=O)c3ccc(C)cc3)c(=O)c2c1`, 1.08; under `N=C1/C(=C/c2ccc(SCc3ccco3)o2)C(=O)N=C2SC=C(c3ccccc3)N12`, -1.25.

With `Cc1ccc(N2C(=O)c3n[nH]c(C)c3C2c2ccccc2F)cc1` (stereo unspecified), the fold change was 1.63.

For the molecule `COc1ccc(-c2noc(-c3ccc(Cl)cc3)n2)cc1OC`, the fold change was -4.04 (active). On the same count and under the same terms, under `CCN1C(=O)C2(/C(=C(/O)c3ccc(OC)cc3)C(=O)C(=O)N2CCOC)c2ccccc21` (stereo unspecified) stands 1.29. Still for that read-out and setting: under `CCOc1cc(C2CC(=O)Nc3cc4c(cc32)OCCO4)ccc1O` (stereo unspecified) stands -1; under `CCOC(=O)C1=C(CS(=O)(=O)c2ccc(F)c(C)c2)NC(=O)NC1c1ccccc1` (stereo unspecified), 1.21; under `O=C(Cn1c(=O)n(Cc2ccco2)c(=O)c2ccccc21)Nc1ccc(Cl)cc1Cl`, -1.13.

On to `COc1cccc(-c2nc(S(=O)(=O)c3ccc(C)cc3)c(N(C)C)o2)c1`, for which the fold change was -1.82. Still for that read-out and setting: the result for `CCCn1c(OC)nc2c1c(=O)n(C)c(=O)n2C` reads -1.58; that for `CN1CCN(C(=O)C2CCN(c3ccc(N4CCOCC4)nn3)CC2)CC1`, -1.4. Still for that read-out and setting: under `CCOc1csc2nc(C)cc(C)c12` stands -1.22.

With `Cc1ccc(NC(=O)CSc2nc3c(c(=O)[nH]2)CCC3)cc1F`, the outcome was inactive.

Regarding `COc1cc2[nH]c(C)cc(=O)c2cc1OC`, the fold change was 1.12. In the case of `O=C(NC1CCCC1)c1ccc2nc(N3CCOCC3)sc2c1`, the fold change is -1.15. With `CC(C)n1cnc2cc(NCc3ccncc3)ccc21`, the fold change is -2.71 (active). As for `Cn1c(C(=O)NCCN2CCOCC2)cc2c(=O)[nH]c3ccccc3c21`, the fold change is 1.17.

Regarding `CN1CCN(CCNC(=O)Cn2ncc3c4ccccc4n(C)c3c2=O)CC1`, the fold change is -1.16. Turning to `COc1ccc2cc3c(N)nn(C(=O)CSc4ccncc4)c3nc2c1`, the fold change is -1.05. Still for that read-out and setting: under `CCOC(=O)C1CCCN(c2c(OCC)c(=O)c2=O)C1` (stereo unspecified) stands 1.23. `CCOC(=O)CSc1nnc(-c2c[nH]c3ccccc23)n1C`: the result was inactive. With `Cc1oc(-c2ccccc2F)nc1CSc1nc2ccncc2[nH]1`, the fold change was -1.15. Still for that read-out and setting: the result for `CCNc1nc(NCC)nc(OCCNS(=O)(=O)c2ccccc2)n1` reads -1.79; that for `Cc1noc(C(=O)N2CCN(c3ccccc3)CC2)c1Cl`, -1.23; that for `CC(=O)c1cc2c(cc1NC(=O)c1cc(C)nn1-c1ccccc1)OCO2`, -1.17. Same read-out and setting: under `Cc1cc(NC(=O)CSc2nnc(Cc3cc(=O)[nH]c(=O)[nH]3)n2-c2ccccc2)no1` stands -1.88; under `Fc1ccc(-c2nnc3ccc(NCCN4CCOCC4)nn23)cc1`, -1.13.

For the molecule `CC(C)OCCCNC(=O)c1ccc(NC2=NC3CS(=O)(=O)CC3S2)cc1` (stereo unspecified), the fold change was 1.22. The same measure, in the same setting: the result for `CCCc1nnc(NC(=O)Nc2ccccc2Cl)s1` reads -1.54; that for `Cc1ccc2ccc(C(Nc3ccccn3)c3ccncc3)c(O)c2n1` (stereo unspecified), -1.62; that for `CCOc1cc2c(cc1OCC)C(c1ccc(Br)cc1)CC(=O)N2` (stereo unspecified), 1.18. On the same count and under the same terms, under `CC(C)C(NS(=O)(=O)c1ccc2c(c1)oc(=O)n2C)C(=O)N1CCN(c2ccccc2F)CC1` (stereo unspecified) stands 1.1; under `CN(Cc1ccco1)C(=O)c1ccc(CNc2c(N3CCCCC3)c(=O)c2=O)cc1`, -1.11; under `O=C(Cn1c(=O)oc2cc(S(=O)(=O)N3CCc4ccccc43)ccc21)NC1CCCC1`, -1.1. Same read-out and setting: the result for `CN1CCN(CCCNC(=O)Cn2ncc3c4ccccc4n(C)c3c2=O)CC1` reads -1.07; that for `CCCCCNC(=O)c1ccc(NC2=NC3CS(=O)(=O)CC3S2)cc1` (stereo unspecified), 1.22. For the molecule `CCn1c(SCC(=O)Nc2nnc(C)s2)nnc1-c1c[nH]c2ccccc12`, the outcome was inactive.

As to `COc1cc(NC(=O)c2onc(C)c2Cl)cc(OC)c1OC`, the fold change was 1.32. The same measure, in the same setting: the result for `O=C(Cc1ccc(NC2=NC3CS(=O)(=O)CC3S2)cc1)NCc1ccco1` (stereo unspecified) reads -1.32.
